In PubChem BioAssay (NCI):
This is part of a sample that, as a whole, favours compounds with a hit. Of some 83,000 tested, about 20% had one in any assay.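 Treatment: one concentration, 48 hours, 96-well format. Scoring: percent growth, with anything below 10 considered active.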 Activity calls are given as the source filed them.

System: SW-620 colon
Experiment: NCI-60 one-dose screen, 48 h (100 = growth as untreated, 0 = no growth, -100 = all killed)
Conditions: 10 µM unless noted
Procedure: Growth inhibition of the SW-620 human tumor cell line is measured as a screen for anti-cancer activity. Cells are grown in 96 well plates and exposed to the test compound for 48 hours. Compounds are tested at a single concentration, which is 10^-5 M for most compounds. The reported endpoint is percent growth (GI% or GIPRCNT), where numbers from 0 - 100% represent growth inhibition, and numbers from -100% - 0 represent cell death. For example, a value of 40 represents 60% growth inhibition. A value of 0 means no net growth occurred over the course of the experiment. A value of -40 indicates 40% of cells at the beginning of the experiment died by the end of the experiment. A value of -100 means all cells are dead at the end of the experiment.
NCI-60 Human Tumor Cell Lines Screen was performed using the standard one-dose NCI protocol, which is described in more detail at https://dtp.cancer.gov/discovery_development/nci-60/default.htm.
Compounds with GIPRCNT values below 10 were considered active. Activity score was based on GIPRCNT using the following formula: […]
Score is 0 for GIPRCNT values of 100 or above, 50 for GIPRCNT values of 0, and 100 for GIPRCNT values of -100.

SMILES | growth
Cn1cc(-c2csc(-c3cn(CCO)c4ccc(F)cc34)n2)c2cccnc21 | 29.8% (inactive)
O=C(CSc1nnc(-c2cc(-c3ccc(Cl)cc3)nc3ccccc23)n1-c1ccccc1)Nc1ccc(Cl)cc1 | 106% (inactive)
Oc1ccc(Cc2ccc(O)c3ncccc23)c2cccnc12 | 16.7% (inactive)
CC(C)=CC(=O)C1C(=O)c2ccccc2C1=O | 102% (inactive)
COc1cc(/C=C/c2cc(/C=C/c3ccc(O)c(OC)c3)n(C(=O)Nc3ccc(C)cc3C)n2)ccc1O | -10.9% (active)
COc1ccc(/C=C/C(=O)c2ccc(-n3cc(CN4CCN(c5cc6c(cc5F)c(=O)c(C(=O)O)cn6C5CC5)CC4)nn3)cc2)cc1 | 32.8% (inactive)
COc1ccc(C2=C/C(=C\c3ccccc3O)C(=O)N2Cc2ccccc2)cc1 | 92.2% (inactive)
C1=C2CCCC3=Cc4ccccc4OC23Oc2ccccc21 | 18.1% (inactive)
CC1(C)CCC[C@]23C(=O)O[C@](O)(C(=O)C4=C[C@@](C)(/C=C/CCCc5ccc6ccc7cccc8ccc5c6c78)CC[C@@]42O)[C@@H]13 | -63.3% (active)
CN1/C(=C/C=C/c2n(Cc3ccc4ccccc4c3)c(Cl)c(Cl)[n+]2Cc2ccc3ccccc3c2)Oc2ccccc21 | -79.9% (active)
Cc1c(-c2cnc3ccc(Cl)cc3c2C(=O)O)nnn1-c1ccc(Cl)cc1 | 112% (inactive)
COc1cc2c(cc1-c1c(C)noc1C)ncc1nc(C3CCOCC3)n(C3CCC(OC(F)F)CC3)c12 (stereo not given) | 76.3% (inactive)
COc1cc(OCc2cccc(-c3ccccc3)c2C)cc(OC)c1CN1CCCCC1C(=O)NCCOCCOCCN (stereo not given) | 61.2% (inactive)
CCOC(=O)c1c2c(n3ccc(NC(=O)CCN4CCCC4)cc13)C(=O)c1ncccc1C2=O | -82.9% (active)
Clc1nc(N2CCC[N+]3(CC2)CC[N+]2(CCCNCC2)CC3)nc(N2CCC[N+]3(CC2)CC[N+]2(CCCNCC2)CC3)n1 (stereo not given) | 98.2% (inactive)
CC(=O)[C@H]1CC[C@]2(C)[C@@H]1CC[C@@H]1[C@@]3(C)C/C(=C/c4cccnc4)C(=O)C(C)(C)[C@@H]3CC[C@]12C | 61.9% (inactive)
CCCC1Cc2cc(-n3nc(C)c4c3CC(C)(C)CC4=O)cc(NC3CCC(O)CC3)c2C(=O)N1 (stereo not given) | 20.4% (inactive)
C=CCOC(=O)C1=C(C)N(CC)C(=O)N(CC)C1c1c(Cl)n(C)c2ccccc12 (stereo not given) | 84.6% (inactive)
O=C1CCc2c(sc3[nH]c(=S)n(-c4cc(C(F)(F)F)cc(C(F)(F)F)c4)c(=O)c23)C1 | 18.5% (inactive)
COc1cc(OC)cc(C(=O)Nc2cnc(Nc3ccc(N4CCOCC4)nc3)nc2Oc2ccc(C(F)(F)F)cc2)c1 | 71.2% (inactive)

SMILES | growth
CCN(CC)CCN1C(=O)c2c(c(C)c3c(oc4cc(OC)ccc43)c2C)C1=O | 96.3% (inactive)
Cc1ccc(-c2nn(CC(=O)N3CCOCC3)c(N)c2C#N)cc1 | 104% (inactive)
CC(=O)OCC(=O)O[C@@H]1C[C@]2(C(C)C)O[C@@]1(C)[C@@H]1CC[C@@H](C)[C@H]1[C@@H]2OC(=O)/C=C/c1ccccc1 | 104% (inactive)
COC(=O)CNC(=O)c1ccc(NC(=O)c2[nH]c(C)c(Cl)c2Cl)c(O[C@H]2CCNC2)c1 | 103% (inactive)
COc1ccc(Nc2nccc(Nc3ccc4[nH]ncc4c3)n2)cc1 | 24.8% (inactive)
CN1CCN(c2ccc(Nc3ncc4[nH]c(=O)n(Cc5ccccc5N)c4n3)cc2)CC1 | 95.3% (inactive)
Cn1ccnc1C(=O)/C=C/c1ccc(CC(=O)Nc2cc(F)c(F)c(F)c2)cc1 | 9% (active)
CCOC(=O)/C(=C/c1ccc([N+](=O)[O-])cc1)C(=O)c1ccccc1 | 6.12% (active)
COc1cc2cc(Oc3ccc(NC(=O)Nc4ccc(Cl)c(Cl)c4)cc3)c(C)nc2cc1OCCN1CCCCC1 | 14.4% (inactive)
CCOC(=O)/C=C1\S/C(=N\Nc2cc(=O)[nH]c3ccc(OC)cc23)N(c2ccccc2)C1=O | 95.3% (inactive)
C(CCCSC1=NCCN1)CCSC1=NCCN1 | 98.2% (inactive)
Oc1cccc(-c2nc(-c3n[nH]c(=S)n3-c3ccccc3)cc3c2[nH]c2ccccc23)c1 | 20% (inactive)
O=C1c2c(c3c4cccnc4[nH]c3c3ccc4ccccc4c23)C(=O)N1O | 21.2% (inactive)
COc1cccc(-c2cc(-c3ccc(Nc4nc(Nc5ccc(Cl)cc5)nc(Nc5ccc(Cl)cc5)n4)cc3)nc(N)c2C#N)c1 | -39.7% (active)
COC(=O)c1sc(-c2ccc(C)cc2)cc1O | 103% (inactive)
COc1ccc(C(c2cc(OC)c(OC)c(OC)c2)n2cncn2)cc1O (stereo not given) | 29.1% (inactive)
COc1ccccc1-c1nc2ccc3[nH]ncc3c2c2c1CCCC2 | 82.6% (inactive)
CCOC(=O)/C(=C\c1ccccc1Cl)P(=O)(OCC)OCC | 46.6% (inactive)
CC(=O)c1ccc(Nc2nccc(-c3ccc(Cl)cc3)n2)cc1 | 92.6% (inactive)
COc1ccc(-c2cc(-c3ccc(Cl)cc3)c(C#N)c(=O)n2CCCCC(=O)NO)cc1 | 80% (inactive)
